# Laboratory results published in PubChem BioAssay (Tox21).
# Inconclusive results are not listed. Entries that show only a call come without a potency. Activity calls are given as the source filed them. Unless noted, the call rests on the fitted dose curve; in most records, active means well fitted curve in the direction sought with a large enough effect in the repeat runs; inconclusive means weak or mixed curves; inactive means no such curve, though single readings can be large; an effect the other way counts as inactive or inconclusive.
# What was measured:
# [1] = target: Aryl hydrocarbon receptor (Homo sapiens) (UniProt P35869); assay: qHTS assay to identify small molecule that activate the aryl hydrocarbon receptor (AhR) signaling pathway (AID 743085); conditions: HepG2 AhR-luc (HG2L7.5c1), luciferase, 24 h; series mostly up to 70.3 µM; further: nearly all actives have a fitted effect of over 15% in size; further: potency means the concentration at half of the fitted maximal effect;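 on activation: HG2L7.5c1 human HepG2 liver cells with stably integrated DRE-driven firefly reporter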
# Chain of Aryl hydrocarbon receptor (Homo sapiens) (P35869 whole entry, looked up): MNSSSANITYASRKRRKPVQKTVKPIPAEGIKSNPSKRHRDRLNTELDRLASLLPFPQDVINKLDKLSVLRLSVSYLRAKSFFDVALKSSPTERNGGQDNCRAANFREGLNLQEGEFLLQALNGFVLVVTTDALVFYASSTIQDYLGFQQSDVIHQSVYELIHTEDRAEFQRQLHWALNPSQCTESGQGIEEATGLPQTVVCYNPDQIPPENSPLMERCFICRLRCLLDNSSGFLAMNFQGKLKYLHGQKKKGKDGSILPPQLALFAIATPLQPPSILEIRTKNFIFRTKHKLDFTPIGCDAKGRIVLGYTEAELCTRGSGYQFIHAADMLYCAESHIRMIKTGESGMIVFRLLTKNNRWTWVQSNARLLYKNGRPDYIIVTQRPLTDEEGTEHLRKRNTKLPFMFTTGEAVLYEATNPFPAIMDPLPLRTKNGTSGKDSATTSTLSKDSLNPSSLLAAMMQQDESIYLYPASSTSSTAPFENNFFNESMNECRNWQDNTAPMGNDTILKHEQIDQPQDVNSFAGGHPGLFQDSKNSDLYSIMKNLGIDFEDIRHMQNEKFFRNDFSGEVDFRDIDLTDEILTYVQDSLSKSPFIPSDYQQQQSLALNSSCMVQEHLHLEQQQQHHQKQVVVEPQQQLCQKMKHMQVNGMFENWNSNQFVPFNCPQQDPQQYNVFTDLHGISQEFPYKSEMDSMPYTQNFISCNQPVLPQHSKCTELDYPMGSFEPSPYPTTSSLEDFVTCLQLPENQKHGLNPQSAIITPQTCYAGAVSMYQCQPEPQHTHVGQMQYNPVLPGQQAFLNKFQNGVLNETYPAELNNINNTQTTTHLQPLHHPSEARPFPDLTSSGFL
# Outline: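 Cell line HG2L7.5c1 (human hepatoma, 20× DRE-luc). Plated, 5 h 37C, compound/DMSO added, 24 h 37C. CellTiter-Fluor 30 min 37C → fluorescence; then ONE-Glo 30 min RT → luminescence.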
# [2] = target: Peroxisome proliferator-activated receptor gamma (Homo sapiens) (UniProt P37231); assay: qHTS assay to identify small molecule agonists of the peroxisome proliferator-activated receptor gamma (PPARg) signaling pathway (AID 743094; active means well fitted activation curve with a large enough effect in the signal ratio in the repeat runs, not every such curve was filed as active; the % refers to the signal ratio); conditions: HEK293H PPARg-UAS-bla, beta-lactamase FRET ratio, 17 h; series mostly up to 57 µM
# Chain of Peroxisome proliferator-activated receptor gamma (Homo sapiens) (P37231 whole entry, looked up): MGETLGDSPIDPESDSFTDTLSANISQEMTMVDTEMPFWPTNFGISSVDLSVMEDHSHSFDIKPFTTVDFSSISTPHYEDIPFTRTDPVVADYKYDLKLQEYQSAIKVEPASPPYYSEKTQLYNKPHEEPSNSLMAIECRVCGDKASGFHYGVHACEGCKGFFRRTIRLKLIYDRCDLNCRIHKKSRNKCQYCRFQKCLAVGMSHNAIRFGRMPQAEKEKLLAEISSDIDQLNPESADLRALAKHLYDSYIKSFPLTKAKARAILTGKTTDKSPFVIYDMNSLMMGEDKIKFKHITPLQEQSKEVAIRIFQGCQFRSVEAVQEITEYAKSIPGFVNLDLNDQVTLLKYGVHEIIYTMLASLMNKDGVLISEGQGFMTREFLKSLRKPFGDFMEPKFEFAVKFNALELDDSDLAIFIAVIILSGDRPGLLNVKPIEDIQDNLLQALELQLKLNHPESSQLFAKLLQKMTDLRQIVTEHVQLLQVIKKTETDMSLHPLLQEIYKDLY
# Outline: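 Agonist activity was taken from a beta-lactamase reporter (FRET substrate, 1 h at room temperature) in HEK293H cells carrying a PPARg UAS-bla construct. Compounds in DMSO were incubated 17 h at 37C after a 5 h cell pre-incubation.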
# [3] = qHTS assay for small molecule agonists of the antioxidant response element (ARE) signaling pathway - cell viability counter screen (AID 743203; calls by dose curve; further: nearly all actives have a fitted effect of over 55% in size; further: potency means the concentration at half of the fitted maximal effect); conditions: ARE-bla HepG2 viability, CellTiter-Glo luminescence, 16 h; series mostly up to 73.3 µM
# Outline: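 Viability counter screen: CellTiter-Glo luminescence, read after 30 min at room temperature, in ARE-bla HepG2 wells. Compound exposure lasted 16 h at 37C/5% CO2, following a 5 h pre-incubation of the cells after plating.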
# [4] = qHTS assay for small molecule activators of the heat shock response signaling pathway - cell viability counter screen (AID 743209); conditions: HSE-bla HeLa viability, CellTiter-Glo luminescence, 5 h; series mostly up to 62.6 µM; further: nearly all actives have a fitted effect of over 50% in size; further: potency means the concentration at half of the fitted maximal effect
# Outline: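 Cytotoxicity counter screen run in the same wells as the heat-shock bla reporter assay: HeLa HSE-bla cells, 5 h compound exposure at 37 C, viability read by CellTiter-Glo luminescence.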
# [5] = qHTS assay for small molecule activators of the heat shock response signaling pathway (AID 743210; active means well fitted activation curve with a large enough effect in the signal ratio in the repeat runs, with a control signal flat, not every such curve was filed as active; the % refers to the signal ratio;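 further: HeLa cells with beta-lactamase reporter driven by heat shock elements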); conditions: HeLa HSE-bla reporter, beta-lactamase ratio, 5 h; series mostly up to 62.6 µM
# Outline: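 Fluorescence from a cleaved B/G FRET substrate (2.5 h, room temp) reports HSE-driven beta-lactamase in HeLa cells treated 5 h at 37 C with DMSO-dissolved compounds.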
# [6] = qHTS assay to identify small molecule agonists of the peroxisome proliferator-activated receptor delta (PPARd) signaling pathway - cell viability counter screen (AID 743211); conditions: PPARd-bla HEK293H viability, CellTiter-Glo luminescence, 17 h; series mostly up to 62.6 µM; further: nearly all actives have a fitted effect of over 55% in size
# Outline: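 HEK293H PPARd-bla, 3000 cells/well; 5 h preincubation 37C/5% CO2; cpd in DMSO, 17 h 37C; B/G FRET substrate 2 h RT; CellTiter-Glo 30 min RT, luminescence.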
# [7] = target: Peroxisome proliferator-activated receptor delta (Homo sapiens) (UniProt Q03181); assay: qHTS assay to identify small molecule agonists of the peroxisome proliferator-activated receptor delta (PPARd) signaling pathway (AID 743212; calls by dose curve;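 further: HEK293H cells with PPARd UAS beta-lactamase reporter GeneBLAzer system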); conditions: HEK293H PPARd-UAS-bla, beta-lactamase FRET ratio, 17 h; series mostly up to 62.6 µM
# Chain of Peroxisome proliferator-activated receptor delta (Homo sapiens) (Q03181 whole entry, looked up): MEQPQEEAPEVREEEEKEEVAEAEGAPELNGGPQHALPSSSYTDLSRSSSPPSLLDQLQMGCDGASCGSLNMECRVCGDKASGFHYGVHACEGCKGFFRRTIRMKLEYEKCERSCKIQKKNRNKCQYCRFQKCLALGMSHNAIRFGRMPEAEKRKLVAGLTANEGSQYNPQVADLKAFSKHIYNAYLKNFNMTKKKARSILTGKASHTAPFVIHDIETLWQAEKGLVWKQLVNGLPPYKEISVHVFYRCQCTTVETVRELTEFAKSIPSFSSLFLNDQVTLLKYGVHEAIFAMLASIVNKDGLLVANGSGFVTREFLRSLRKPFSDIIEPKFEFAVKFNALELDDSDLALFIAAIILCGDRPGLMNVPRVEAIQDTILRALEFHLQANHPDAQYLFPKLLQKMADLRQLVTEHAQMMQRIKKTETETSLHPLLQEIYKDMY
# Outline: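 Steps: seed PPARd-bla HEK293H cells; incubate 5 h, 37 C, 5% CO2; add compounds in DMSO; incubate, 37 C; add LiveBLAzer B/G FRET substrate; hold 2 h at room temperature; measure fluorescence.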
# [8] = qHTS assay to identify small molecule antagonists of the peroxisome proliferator-activated receptor delta (PPARd) signaling pathway - cell viability counter screen (AID 743213); conditions: PPARd-bla HEK293H viability, CellTiter-Glo luminescence, 17 h; series mostly up to 62 µM; further: nearly all actives have a fitted effect of over 50% in size
# Outline: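 Same-well viability: cells pre-incubated 5 h, dosed with compound plus 300 nM L165041, kept 17 h at 37 C, FRET substrate 2 h RT, then CellTiter-Glo 30 min RT and luminescence.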
# [9] = qHTS assay to identify small molecule agonists of the farnesoid-X-receptor (FXR) signaling pathway - cell viability counter screen (AID 743218); conditions: FXR-bla HEK293T viability, CellTiter-Glo luminescence, 16 h; series mostly up to 62.6 µM; further: nearly all actives have a fitted effect of over 45% in size
# Outline: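 Viability counter screen in the same wells: CellTiter-Glo luminescence, 30 min room-temperature incubation, measured after the beta-lactamase read. Cells were GeneBLAzer FXR-UAS-bla HEK 293T, compound-treated 16 h at 37C.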
# [10] = qHTS assay to identify small molecule antagonists of the farnesoid-X-receptor (FXR) signaling pathway - cell viability counter screen (AID 743221; active means well fitted cell-killing curve with a large enough effect in the repeat runs, not every such curve was filed as active; further: nearly all actives have a fitted effect of over 50% in size); conditions: FXR-bla HEK293T viability, CellTiter-Glo luminescence, 16 h; series mostly up to 62.6 µM
# Outline: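 Luminescence from CellTiter-Glo measures cytotoxicity in GeneBLAzer FXR-UAS-bla HEK 293T cells. Cells were exposed to compounds with 50 uM chenodeoxycholic acid (final) for 16 h at 37 C, in wells also used for the reporter readout.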
# [11] = target: Vitamin D3 receptor (Homo sapiens) (UniProt P11473); assay: qHTS assay to identify small molecule agonists of the vitamin D receptor (VDR) signaling pathway (AID 743222; calls by dose curve); conditions: HEK293T VDR-UAS-bla, beta-lactamase FRET ratio, 16 h; series mostly up to 63.5 µM
# Chain of Vitamin D3 receptor (Homo sapiens) (P11473 whole entry, looked up): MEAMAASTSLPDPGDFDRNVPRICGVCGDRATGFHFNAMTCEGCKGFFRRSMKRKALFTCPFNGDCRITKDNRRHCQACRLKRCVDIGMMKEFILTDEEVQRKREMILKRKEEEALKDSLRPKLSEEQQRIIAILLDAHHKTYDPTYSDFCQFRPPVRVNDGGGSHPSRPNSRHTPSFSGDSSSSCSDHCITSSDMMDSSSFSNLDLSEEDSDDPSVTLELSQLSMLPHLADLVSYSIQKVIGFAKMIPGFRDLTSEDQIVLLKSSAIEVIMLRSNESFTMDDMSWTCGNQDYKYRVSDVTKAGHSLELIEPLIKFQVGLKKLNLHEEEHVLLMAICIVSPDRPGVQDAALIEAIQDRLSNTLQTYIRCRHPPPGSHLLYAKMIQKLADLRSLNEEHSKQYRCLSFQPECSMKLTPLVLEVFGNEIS
# Outline: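 Agonist mode, beta-lactamase reporter: fluorescence from LiveBLAzer B/G FRET substrate (2 h, room temperature) read after 16 h compound treatment at 37 C of VDR-bla cells, which were pre-incubated 4 h after seeding.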
# [12] = qHTS assay to identify small molecule agonists of the vitamin D receptor (VDR) signaling pathway - cell viability counter screen (AID 743224); conditions: VDR-bla HEK293T viability, CellTiter-Glo luminescence, 16 h; series mostly up to 62.6 µM; further: nearly all actives have a fitted effect of over 50% in size; further: potency means the concentration at half of the fitted maximal effect
# Outline: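 Counter screen run in the same wells as the VDR-bla reporter assay: CellTiter-Glo luminescence, 30 min at room temperature, after 16 h compound treatment at 37C of cells pre-plated for 4 h.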
# [13] = qHTS assay to identify small molecule antagonists of the peroxisome proliferator-activated receptor gamma (PPARg) signaling pathway - cell viability counter screen (AID 743194); conditions: PPARg-bla HEK293H viability, CellTiter-Glo luminescence, 17 h, co-treated with 50 nM rosiglitazone; series mostly up to 62.6 µM; further: nearly all actives have a fitted effect of over 55% in size
# Outline: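 Viability was measured as CellTiter-Glo luminescence in GeneBLAzer PPARg UAS-bla HEK293H cells. These cells had been exposed 17 h at 37 C to compounds together with rosiglitazone at 50 nM final, with the beta-lactamase readout taken in the same wells.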
# [14] = target: Peroxisome proliferator-activated receptor delta (Homo sapiens) (UniProt Q03181); assay: qHTS assay to identify small molecule antagonists of the peroxisome proliferator-activated receptor delta (PPARd) signaling pathway (AID 743215; active means well fitted inhibition curve with a large enough effect in the signal ratio in the repeat runs, not every such curve was filed as active; the % refers to the signal ratio;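 further: cells stimulated with agonist L165041 at 300 nM final during compound exposure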); conditions: HEK293H PPARd-UAS-bla, beta-lactamase FRET ratio, antagonist, 17 h; series mostly up to 62 µM
# Outline: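 Agonist L165041 (300 nM final) added with compound to PPARd-bla HEK293H UAS-bla reporter cells; 17 h incubation at 37 C. Read-out: LiveBLAzer FRET substrate, 2 h at room temperature, fluorescence intensity.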
# [15] = target: Bile acid receptor (Homo sapiens) (UniProt Q96RI1); assay: qHTS assay to identify small molecule agonists of the farnesoid-X-receptor (FXR) signaling pathway (AID 743220; active means well fitted activation curve with a large enough effect in the signal ratio in the repeat runs, not every such curve was filed as active; the % refers to the signal ratio); conditions: HEK293T FXR-UAS-bla, beta-lactamase FRET ratio, 16 h; series mostly up to 62.6 µM
# Chain of Bile acid receptor (Homo sapiens) (Q96RI1 whole entry, looked up): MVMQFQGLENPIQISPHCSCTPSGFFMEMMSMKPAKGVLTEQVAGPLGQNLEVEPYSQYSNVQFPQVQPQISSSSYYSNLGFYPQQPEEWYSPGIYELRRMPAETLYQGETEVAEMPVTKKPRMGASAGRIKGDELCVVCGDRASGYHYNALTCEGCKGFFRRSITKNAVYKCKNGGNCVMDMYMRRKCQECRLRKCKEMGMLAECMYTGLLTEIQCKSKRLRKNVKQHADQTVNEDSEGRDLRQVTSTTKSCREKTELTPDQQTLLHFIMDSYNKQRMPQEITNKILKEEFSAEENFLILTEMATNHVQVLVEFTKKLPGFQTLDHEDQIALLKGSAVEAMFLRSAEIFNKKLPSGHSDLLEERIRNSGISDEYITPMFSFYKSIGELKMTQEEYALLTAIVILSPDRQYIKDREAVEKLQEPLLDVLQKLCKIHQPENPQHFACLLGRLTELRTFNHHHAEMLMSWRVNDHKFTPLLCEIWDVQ
# Outline: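 FXR-UAS-bla HEK 293T cells carrying a UAS-driven beta-lactamase reporter were plated for 5 h at 37C/5% CO2, then exposed to DMSO-dissolved Tox21 10K compounds for 16 h at 37C. A LiveBLAzer B/G FRET substrate was loaded for 2 h at room temperature before fluorescence reading.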
# [16] = qHTS assay to identify small molecule that activate the aryl hydrocarbon receptor (AhR) signaling pathway - cell viability counter screen (AID 743086); conditions: HepG2-AhR-luc viability, CellTiter-Fluor, 24 h; series mostly up to 70.3 µM; further: nearly all actives have a fitted effect of over 45% in size; further: potency means the concentration at half of the fitted maximal effect
# Outline: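 Cytotoxicity counter screen: CellTiter-Fluor signal (30 min, 37 C) in 4000 HepG2 cells/well carrying the DRE-luciferase reporter, following 24 h compound exposure at 37 C.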
# [17] = target: Peroxisome proliferator-activated receptor gamma (Homo sapiens) (UniProt P37231); assay: qHTS assay to identify small molecule antagonists of the peroxisome proliferator-activated receptor gamma (PPARg) signaling pathway (AID 743191; calls by dose curve; further: nearly all actives have a fitted effect of over 30% in size; further: potency means the concentration at half of the fitted maximal effect); conditions: HEK293H PPARg-UAS-bla, beta-lactamase ratio, antagonist, 17 h; series mostly up to 62.6 µM
# Outline: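 Beta-lactamase reporter under UAS control in HEK293H PPARg-bla cells; compound treatment 17 h at 37C. Read-out: fluorescence intensity after 1 h room-temperature incubation with LiveBLAzer B/G FRET substrate.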
# [18] = qHTS assay for small molecule agonists of the antioxidant response element (ARE) signaling pathway (AID 743202; active means well fitted activation curve with a large enough effect in the signal ratio in the repeat runs, not every such curve was filed as active; the % refers to the signal ratio; further: potency means the concentration at half of the fitted maximal effect); conditions: HepG2 ARE-bla reporter, beta-lactamase FRET, 16 h; series mostly up to 73.3 µM
# Outline: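 Beta-lactamase reporter activity, read as fluorescence intensity, reflects ARE/Nrf2 pathway induction in HepG2 cells after 16 h compound exposure at 37 C; substrate loading was 2 h at room temperature.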
# [19] = target: Vitamin D3 receptor (Homo sapiens) (UniProt P11473); assay: qHTS assay to identify small molecule antagonists of the vitamin D receptor (VDR) signaling pathway (AID 743223; active means well fitted inhibition curve with a large enough effect in the signal ratio in the repeat runs, not every such curve was filed as active; the % refers to the signal ratio); conditions: VDR-UAS-bla HEK293T, beta-lactamase FRET ratio, 16 h; series mostly up to 61 µM
# Outline: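 Antagonist mode uses 1alpha,25-dihydroxyvitamin D3 at 3 nM final as stimulus. VDR-bla cells receive compounds in DMSO, incubate 16 h at 37C, then a beta-lactamase FRET substrate for 2 h at room temperature before fluorescence measurement.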
# [20] = target: Bile acid receptor (Homo sapiens) (UniProt Q96RI1); assay: qHTS assay to identify small molecule antagonists of the farnesoid-X-receptor (FXR) signaling pathway (AID 743217; active means well fitted inhibition curve with a large enough effect in the signal ratio in the repeat runs, not every such curve was filed as active; the % refers to the signal ratio; further: potency means the concentration at half of the fitted maximal effect); conditions: HEK293T FXR-UAS-bla, beta-lactamase ratio, CDCA-stimulated, 16 h; series mostly up to 62.6 µM
# Outline: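 Antagonist mode: chenodeoxycholic acid at 50 uM final stimulates a UAS-driven beta-lactamase reporter in HEK 293T FXR-bla cells during 16 h, 37C compound exposure. Read-out is FRET substrate fluorescence after 2 h at room temperature.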
Compound,Potency [1],Potency [2],Potency [3],Potency [4],Potency [5],Potency [6],Potency [7],Potency [8],Potency [9],Potency [10],outcome [11],Potency [12],Potency [13],Potency [14],Potency [15],Potency [16],Potency [17],Potency [18],outcome [19],Potency [20]
CCn1nc(C)c2c1C(=O)NCC(c1ccc(O)cc1)=N2,24.3 µM (active),inactive,inactive,inactive,inactive,inactive,inactive,inactive,inactive,inactive,inactive,inactive,–,–,–,–,–,–,–,–
CC1C2CC(CC2C2CCCC(O)C2)C1(C)C (stereo not drawn),inactive,–,61.1 µM (active),49 µM (active),–,–,inactive,–,–,–,inactive,49 µM (active),inactive,inactive,inactive,–,–,–,–,–
Cc1ccnc2ccccc12,–,inactive,inactive,inactive,–,inactive,inactive,inactive,inactive,inactive,inactive,inactive,inactive,inactive,–,inactive,inactive,inactive,inactive,–
Fc1ccccc1[C@@H](F)COC1CCC(Nc2ncnc3[nH]ncc23)CC1 (stereo partly drawn),inactive,–,inactive,inactive,inactive,–,inactive,inactive,inactive,inactive,inactive,–,–,–,inactive,–,–,–,–,43.6 µM (active)
Nc1ccc(C(=O)OCCCOC(=O)c2ccc(N)cc2)cc1,–,inactive,inactive,inactive,inactive,–,–,inactive,inactive,inactive,–,inactive,–,–,inactive,inactive,43.6 µM (active),–,inactive,inactive
CCCCC(CC)CNCC(CC)CCCC (stereo not drawn),–,–,inactive,inactive,–,inactive,inactive,inactive,inactive,inactive,inactive,inactive,inactive,inactive,inactive,inactive,–,inactive,inactive,inactive
O=C(CCCN1CCC(O)(c2ccc(Br)cc2)CC1)c1ccc(F)cc1,–,inactive,–,–,inactive,–,inactive,inactive,–,–,inactive,inactive,inactive,–,–,inactive,–,–,inactive,–
Cc1cc2nc3ccc(=[N+](C)C)cc-3sc2cc1N,–,inactive,11.9 µM (active),inactive,–,–,inactive,inactive,–,inactive,inactive,–,–,inactive,inactive,9.44 µM (active),–,2.11 µM (active),inactive,10.6 µM (active)
O=C(O)C(Cc1cc(I)c(O)c(I)c1)c1ccccc1 (stereo not drawn),–,–,inactive,inactive,inactive,inactive,inactive,inactive,inactive,inactive,–,inactive,inactive,inactive,–,inactive,–,inactive,–,–
COCCOC,–,–,inactive,inactive,inactive,inactive,–,inactive,inactive,inactive,inactive,inactive,inactive,–,inactive,inactive,–,inactive,inactive,inactive
O=C(O)c1ccc(CO)o1,–,inactive,inactive,inactive,inactive,inactive,inactive,inactive,inactive,inactive,inactive,inactive,inactive,inactive,inactive,inactive,–,inactive,–,inactive
CCN(Cc1cccc(S(=O)(=O)O)c1)c1ccc(C(=C2C=CC(=[N+](CC)Cc3cccc(S(=O)(=O)[O-])c3)C=C2)c2ccccc2)cc1,–,inactive,inactive,inactive,inactive,inactive,–,inactive,inactive,inactive,–,inactive,inactive,–,–,inactive,–,38.3 µM (active),–,–
Cc1cc(S(=O)(=O)O)ccc1N=Nc1c(O)ccc2ccccc12,–,inactive,inactive,inactive,inactive,inactive,–,inactive,inactive,inactive,inactive,inactive,inactive,–,inactive,24.3 µM (active),–,inactive,inactive,inactive
COc1cc2c(N3CCN(C(=O)Nc4ccc(OC(C)C)cc4)CC3)ncnc2cc1OCCCN1CCCCC1,–,inactive,inactive,inactive,inactive,–,–,–,inactive,inactive,inactive,inactive,inactive,–,–,23.7 µM (active),–,–,–,–
CC(C)=CC=O,–,inactive,inactive,inactive,inactive,inactive,inactive,inactive,inactive,inactive,inactive,inactive,–,–,–,inactive,–,inactive,inactive,–
CCC(C)(O)CCC=C(C)C (stereo not drawn),–,inactive,–,inactive,–,inactive,inactive,inactive,inactive,inactive,inactive,inactive,–,inactive,–,inactive,inactive,inactive,inactive,–
C=CCOC(=O)/C=C\C(=O)OCC=C,–,inactive,inactive,–,–,inactive,inactive,inactive,inactive,inactive,inactive,inactive,inactive,inactive,inactive,inactive,–,27.8 µM (active),–,inactive
NC(=O)Nc1ccc(Cl)cc1,–,inactive,inactive,inactive,–,inactive,inactive,inactive,inactive,inactive,inactive,inactive,–,–,–,inactive,–,inactive,inactive,–
